# High-throughput results as filed in PubChem.
# Shown are actives, neighbours in structure and some others; about 7.2% of the full set was active somewhere.
# HEK293 cAMP ctrl – raises cAMP in parental HEK293 cells, TSHR agonist counter-screen; 73,000 compounds, 2.5% hits; Potency, µM (titrated, usually from 57.1 µM), inactives show at the highest dose activation, most hits filed as activators; parental HEK293 CNG cAMP sensor, membrane potential fluorescence; note: % of control where 0% means no effect; nearly all actives have a fitted effect of over 55% in size
#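 Parental HEK 293 cells stably expressing a modified CNG channel (no TSHR) report cAMP rise as membrane depolarization. Membrane potential dye with 100 uM RO 20-1724 was loaded for 60 min at room temperature, then compound added for 30 min; fluorescence read at 590 nm.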
# Luciferase inh – firefly luciferase inhibition. AID 411. purified firefly luciferase, luminescence, 8 min. Potency, µM (top dose mostly 57.1 µM), inactives show at the top dose activity change, negative = inhibition, actives largely listed as inhibitors. P08659. 72,000 compounds, 2.2% hits; note: % is set by controls: 0 for no effect and ±100 for the full control effect; nearly all actives have a fitted effect of over 40% in size
# Target sequence (P08659 whole entry, looked up): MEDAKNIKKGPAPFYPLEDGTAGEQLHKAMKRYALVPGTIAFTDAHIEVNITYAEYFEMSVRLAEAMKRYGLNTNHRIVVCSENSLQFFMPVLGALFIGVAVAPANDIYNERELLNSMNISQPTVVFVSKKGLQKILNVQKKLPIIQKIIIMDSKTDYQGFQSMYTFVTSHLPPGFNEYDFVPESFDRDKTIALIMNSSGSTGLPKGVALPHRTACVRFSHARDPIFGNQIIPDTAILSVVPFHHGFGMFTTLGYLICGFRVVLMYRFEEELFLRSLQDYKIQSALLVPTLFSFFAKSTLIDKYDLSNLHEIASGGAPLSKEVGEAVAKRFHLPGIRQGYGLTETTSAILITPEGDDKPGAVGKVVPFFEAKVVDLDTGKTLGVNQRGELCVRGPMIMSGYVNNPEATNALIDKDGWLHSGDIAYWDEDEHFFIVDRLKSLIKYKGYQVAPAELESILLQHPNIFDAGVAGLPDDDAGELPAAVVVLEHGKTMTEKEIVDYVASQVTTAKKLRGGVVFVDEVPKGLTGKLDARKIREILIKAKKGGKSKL
#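 Inhibition of light generation by firefly luciferase from ATP and luciferin was profiled with concentration-response curves per sample, ATP held at 10 uM within the enzyme's linear range. Plates were read by luminescence after an 8-minute ambient incubation.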
# Tau filament bind – tau filament binding; P10636; recombinant tau filaments, thioflavin S fluorescence, 15 h; filaments grown with octadecylsulfate alongside compound; Potency, µM (highest dose often 57.1 µM), without a hit: at the top dose activity change, negative = inhibition; 71,000 compounds, 2% hits; AID 596;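 note: % is set by controls: 0 for no effect and ±100 for the full control effect; actives lower thioflavin S fluorescence by blocking filaments or displacing dye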
#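 Tau 2 uM in ThS buffer dispensed; compound added; 60 uM ODS added (finals 1 uM tau, 30 uM ODS); 15 h 37 C; fluor ex450/em510.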
# ERK AVP block – inhibitors of vasopressin-stimulated ERK signaling pathway; HEK293-V1b, vasopressin-stimulated pERK AlphaScreen; Potency, µM (top dose mostly 57.5 µM), inactives show at the highest dose activity, negative = inhibition, hits mostly inhibitors; 72,000 compounds, 0.99% hits; AID 995; note: % is set by controls: 0 for no effect and ±100 for the full control effect; nearly all actives have a fitted effect of over 55% in size
#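 HEK293 cells stably expressing V1b receptor, seeded overnight in 1% FBS, were treated with compounds for 30 min at 37C, then stimulated 5 min with 25 nM vasopressin; phospho-ERK read by AlphaScreen SureFire after lysis.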
# TSHR ag – activates the human thyroid stimulating hormone receptor; AID 926; P16473; Potency, µM (doses to about 57.1 µM), for the others: top-dose activation, hits mostly activators; 73,000 compounds, 0.48% hits; HEK293-CNG-TSHR cells (CNG channel as cAMP sensor), membrane potential dye, cAMP; active = well fitted activation curve with a large enough effect in the main read-out, with a control signal flat, not every such curve was filed as active; inconclusive = small, poorly fitted or top-dose-only effect, or a change in a side signal; inactive = no such curve, though single readings can be large or run the other way; % of control where 0% means no effect;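 note: the control signal comes from parental cells without the receptor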
#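 HEK 293 cells stably expressing TSHR and a cAMP-gated CNG channel; parental CNG-only cells as counterscreen. Cells preloaded 60 min with membrane potential dye plus 100 uM RO 20-1724, then compound 30 min; fluorescence read at 590 nm.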
# Bst PK mod – modulators of Bacillus stearothermophilus pyruvate kinase. Potency, µM. AID 361. purified pyruvate kinase, luminescence ATP production; ribose 5-phosphate activator present at AC10. 51,000 compounds, 1.2% hits; in the data active = potency below about 11 µM; inconclusive = mostly about 12 µM to 25 µM;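 the screen sought inhibitors and activators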;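 note: scaled between full activation by ribose 5 phosphate and full inhibition by luteolin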
# Starred values were filed as active, the others as inactive; i = inactive; u = inconclusive; x = not tested or not shown; [ ] = dose if it differs, or a comment. Unless noted, calls come from the whole dose curve; as a rule, active = well fitted curve in the direction sought with a large enough effect; inconclusive = small, poorly fitted or top-dose-only effect, or another doubt; inactive = no such curve, though single readings can be large; an effect the other way counts as inactive or inconclusive. Potency is the fitted concentration of half-maximal effect.
SMILES,HEK293 cAMP ctrl,Luciferase inh,Tau filament bind,ERK AVP block,TSHR ag,Bst PK mod
COc1cccc(OC)c1-c1nn2c(-c3ccccc3Cl)nnc2s1,x,-1.0%[25.5 µM],x,x,x,7.26*
C=CCn1c(SCC(=O)N2CCOCC2)nc2scc(-c3ccco3)c2c1=O,2.8%,-0.2%,80.1%,31.6µM*,8.0%,>57
N#Cc1cc2c(nc1SCC(=O)N1CCCCC1)CCCC2,u,-0.3%,13.6%,-10.2%,u,x
CCc1nn2cc(-c3ccccc3)nc2s1,-2.9%,1.58µM*,-3.4%,-13.9%,-4.3%,2.39*
CN(C(=O)c1ccc2c(=O)n3c(nc2c1)CCCCC3)c1ccccc1,-1.5%,0.6%,0.3%,-3.5%,3.6%,>57
Cc1nn2cc(-c3ccc(-c4ccccc4)cc3)nc2s1,-6.8%,1µM*,-1.1%,9.9%,-5.2%,x
Brc1ccc(-c2nnc(-c3ccccc3Br)o2)cc1,u,3.98µM*,149.9%,-2.2%,u,x
CN(Cc1ccco1)c1ncncc1-c1cccc(C#N)c1,17.5%,-3.4%[2.29 µM],-3.9%,-3.0%,-2.1%,x
Cc1ccn2cc(C(=O)Nc3ccccc3N3CCOCC3)nc2c1,24.6%,u,0.2%,-3.6%,0.4%,x
O=C1c2ccccc2N[C@H](c2cc(Cl)cc(Cl)c2O)N1CCc1ccccn1,15.3%[11.4 µM],1.1%[11.4 µM],1.3%[11.4 µM],-8.0%[11.5 µM],6.0%[11.4 µM],x
Cc1noc(C)c1-c1nccc(NCc2ccccc2)n1,u,-0.5%[2.29 µM],-12.3%,-8.4%,u,x
Cc1cccc(CNc2cc(-c3ccc(C(=O)N(C)C)cc3)ncn2)c1,u,-1.2%[2.29 µM],9.5%,-11.3%,u,x
CC1=CC(=O)C2=C(C)CC[C@@H]3[C@H](OC(=O)[C@H]3C)[C@H]12,15.4%,2.8%[11.4 µM],u,x,3.2%,x
COc1ccc(CNc2ccnc(-c3cccc(NS(C)(=O)=O)c3)n2)c(OC)c1,17.0%,-0.5%[2.29 µM],-5.2%,-12.3%,0.7%,x
CC(=O)c1cccc(NC(=O)Nc2cccs2)c1,14.2%,x,x,x,24.8%,x
COc1ccc(-c2cn3c(C)c(C(=O)Nc4cccc(C)n4)sc3n2)cc1,18.0%,-23.1%,13.5%,-12.5%,18.4%,x
Cc1nonc1NC(=O)CSc1nnc(-c2ccoc2C)n1CC(C)C,12.6%,-0.5%,-7.9%,-11.3%,25.5%,>57
O=C(Oc1cccnc1)c1ccco1,x,0.2%[25.5 µM],x,x,x,>25.6
O=c1c2c3nc4ccccc4nc3n(-c3cccc(F)c3)c2ncn1Cc1ccc2c(c1)OCO2,1.2%,1.5%,3.16µM*,-14.2%,10.9%,>57
O=C(Nc1cccnc1)c1ccc(NC(=O)c2ccco2)cc1,-2.1%,-0.2%,13.7%,-16.1%,-2.7%,>57
CNc1ncnc2ccc(-c3ccc4c(c3)OCO4)cc12,5.3%,1.3%[2.29 µM],2.1%,4.2%,11.1%,x
CC(=O)c1ccc(OC2C=CC(c3ccc(Cl)cc3)OC2CO)cc1 (stereo not given),1.1%[11.4 µM],x,x,2.9%[11.5 µM],1.8%[11.4 µM],x
CN1CCN(C(=O)c2cnn3c(C(F)(F)F)cc(-c4ccc5c(c4)OCO5)nc23)CC1,12.0%,3.1%,-9.4%,-4.7%,15.2%,>57
NC(CSCSCC(N)C(=O)O)C(=O)O (stereo not given),x,x,x,11.4%,x,x
COc1ccc(C)cc1NC(=O)CSc1nnc(-c2cc3cccc(OC)c3o2)n1N,15.8µM*,-0.6%,57.0%,-6.5%,u,>57
SMILES,HEK293 cAMP ctrl,Luciferase inh,Tau filament bind,ERK AVP block,TSHR ag,Bst PK mod
O=C(Nc1cccs1)Nc1ccccc1Cl,-2.2%,-19.2%,25.1µM*,u,-18.8%,x
COC(=O)c1ccc(C(NC(=O)OCc2ccccc2)/C(C)=C/[C@@H](C)C(=O)NC2CCCCC2)cc1 (stereo not given in full),15.8µM*,x,14.0%,-5.6%,u,x
COC(=O)/C(=C1\OC(=O)C(c2ccccc2)C1=O)c1ccccc1 (stereo not given),x,x,x,-1.4%,x,x
CCN1CCN(C(=O)c2cnn3c(C(F)F)cc(-c4ccc(C)cc4)nc23)CC1,15.8µM*,2.5%,20µM*,4.3%,u,>57
O=C(Nc1cnn(Cc2ccc(F)cc2)c1)c1cc2nc(-c3ccco3)cc(C(F)(F)F)n2n1,-16.3%,3.0%,15.8µM*,-14.7%,-12.9%,>57
CS(=O)(=O)Nc1cccc(-c2nc(Nc3ccncc3)c3ccccc3n2)c1,-7.9%,-0.5%[2.29 µM],75.8%,u,4.0%,x
Cc1cc(NC(=O)c2cc3ccccc3o2)cc(C)c1OCC(=O)N1CCOCC1,3.9%,15.8µM*,9.7%,-2.9%,9.0%,x
O=c1ccn([C@H]2O[C@H](CO)[C@@H](O)[C@@H]2O)c(=O)[nH]1,-3.4%,1.2%[11.4 µM],u,x,5.7%,x
O=C(CN1CCCC1)NCC12CC3CC(CC(C3)C1)C2,16.5%,-0.1%,31.6µM*,6.6%,7.1%,>57
Cc1ccc(S(=O)(=O)Nc2ccc(O)c(C(=O)O)c2)c(C)c1,-5.0%,x,x,x,1.7%,x
CNCCCCCCCCSc1nc(C(C)C)ccc1C(=O)c1cccs1,1.1%,0.0%,12.6µM*,-58.7%,22.6%,x
N#CCSc1nc2cc(C(=O)N3CCC(C(N)=O)CC3)ccc2c2nc3ccccc3n12,-2.6%,-2.6%,5.0%,20µM*,23.0%,0.467*
O=C(Nc1ccccc1)N1CC2(CCN(C(=O)c3cccc(F)c3)CC2)C1,u,-1.6%[11.4 µM],-2.2%,37.5%,u,x
O=C1[C@@H]2C=CC=CC2=NC(=S)N1CCN1CCC(=C(c2ccc(F)cc2)c2ccc(F)cc2)CC1,u,1.1%,145.9%,-0.8%,u,x
CN(CCc1ccc(Cl)c(Cl)c1)CCN1CCCC1,28.8%,3.3%,33.9%,-2.2%,x,x
Cc1cccc(NC(=O)c2sc3nc(-c4ccc(F)cc4)cn3c2C)n1,20µM*,-3.5%,140.8%,24.9%,u,>57
O=C(Oc1ccccc1)N1CCC2(CC1)CN(c1ccncc1)C2,18.5%,1.8%[11.4 µM],20.9%,8.2%,-5.3%,x
Cc1ccccc1-c1nnc(-c2ccccc2)o1,u,12.6µM*,23.2%,4.9%,u,x
Cn1c(-c2ccc(F)cc2)cnc1SCC(=O)Nc1ccccc1N1CCOCC1,u,-2.6%,7.0%,31.6µM*,u,>57
